From PubChem BioAssay (EPA / NIEHS) come the findings set out here.

The nature of test [1]: Tanguay_ZF_120hpf_BRN: Oregon State University Tanguay Lab 120 Hour Post-fertilization zebrafish Assay for Brain Region Malformation (AID 2284402). A digest of the protocol: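 Binary brightfield scoring of brain malformation at 120 hpf in 5D wild-type larvae, chorion removed with pronase at 4 hpf. Static exposure began at 6 hpf, 28C, sealed plates, DMSO 0.64% (vol/vol) as vehicle baseline.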

Test [2] can be described thus: Tanguay_ZF_120hpf_TCHR: Oregon State University Tanguay Lab 120 Hour Post-fertilization zebrafish Assay for Touch Responsive (AID 2284403). A digest of the protocol: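 Binary touch-response calls are made at 120 hpf in 5D wild-type zebrafish larvae. These larvae were dechorionated with pronase and exposed singly from 6 hpf in sealed, dark plates at 28 °C with 0.64% DMSO final; dead embryos are excluded.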

A short description of test [3]: CCTE_Padilla_ZF_Score.Edema: CCTE's 144 Hour Post-fertilization zebrafish Assay Score for Edema Malformation, Padilla Lab (AID 2284406). A digest of the protocol:
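Edema scored at 6 dpf by two blinded observers under a stereo microscope, in single outbred wild-type larvae exposed from 6-8 hpf in sealed wells (Hanks', 26C, 14:10 h light) and chemical-free after a 5 dpf rinse.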

A short description of test [4]: CCTE_Padilla_ZF_Score.Swim_bladder: CCTE's 144 Hour Post-fertilization zebrafish Assay Score for Swim Bladder Malformation, Padilla Lab (AID 2284408). A digest of the protocol: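 Swim bladder inflation scored at 6 dpf by two blinded observers under a stereo microscope. Exposure ran from 6–8 hpf in sealed wells of 10% Hanks' at 26C, with rinsing at 5 dpf; DMSO served as baseline.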

Test [5] can be described thus: CCTE_Padilla_ZF_Score.Position: CCTE's 144 Hour Post-fertilization zebrafish Assay Score for Position, Padilla Lab (AID 2284409). In a few lines:
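Wild-type zebrafish embryos (with chorions) exposed singly from 6–8 hpf in sealed wells of Hanks' solution at 26C, rinsed at 5 dpf. At 6 dpf, blinded assessors scored abnormal water-column position by brightfield stereomicroscopy, relative to DMSO.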

Test [6] in a line: CCTE_Padilla_ZF_Score.Living: CCTE's 144 Hour Post-fertilization zebrafish Assay Score for Viability, Padilla Lab (AID 2284410).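 Further: larval death at 6 dpf judged by absent heartbeat or coagulation.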 In a few lines:
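Mortality at 6 dpf, judged as absent heartbeat or coagulation by two blinded observers, after sealed static exposure beginning at 6–8 hpf at 26C. Larvae were rinsed free of chemical at 5 dpf, and activity was fitted relative to DMSO.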

Test [7] in a line: CCTE_Padilla_ZF_Score.General: CCTE's 144 Hour Post-fertilization zebrafish Assay Score for General Malformation, Padilla Lab (AID 2284411). A digest of the protocol:
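Malformation, death and hatching were scored at 6 dpf by two blinded observers under a stereo microscope. Embryos were dosed singly from 6-8 hpf in sealed plates of 10% Hanks' at 26C and rinsed on 5 dpf; DMSO baseline.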

Test [8] is described as follows: CCTE_Padilla_ZF_Score.Blood_pooling: CCTE's 144 Hour Post-fertilization zebrafish Assay Score for Blood Pooling, Padilla Lab (AID 2284415). A digest of the protocol:
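Blood pooling was scored at 6 dpf under a stereo microscope by two blinded assessors, fitted upward against DMSO. Single embryos were dosed at 6–8 hpf in 10% Hanks', kept sealed at 26C (14:10 h cycle) and rinsed at 5 dpf.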

Test [9] has as its system SRY-box transcription factor 2 (SOX2) Protein Expression, Deisenroth Lab, SOX2 (gene 6657). As to the kind of experiment: CCTE_Deisenroth_DEVTOX-GLR_Endo_SOX2: CCTE's DevTox GLR-Endo Assay Evaluation of SRY-box transcription factor 2 (SOX2) Protein Expression, Deisenroth Lab (AID 2284412; active means hit-call score of the fitted dose curve at least 0.9, where 1 is the maximum). The protocol: CCTE_Deisenroth_DEVTOX-GLR_Endo assay is a cell-based, multiplex-readout assay that uses RUES2-GLR, a human pluripotent cell line, with measurements taken at 48 hours after chemical dosing in a 384-well microplateCCTE_Deisenroth_DEVTOX-GLR_Endo_SOX2 is 1 of 4 assay components calculated from the CCTE_Deisenroth_DEVTOX-GLR_Endo assay and it measures the percentage of cells in an ectoderm state. Using a type of inducible fluorescent protein reporter, gain-of-signal activity can be used to understand changes in gene expression with fluorescent microscopy. The percentage SOX2+ cells are determined by calculating the number of SOX2+ cells divided by the cell count. To generalize the intended target to other relatable targets, this assay component is annotated to the transcription factor intended target family, where the subfamily is SRY-related HMG-box.Data from the assay component CCTE_Deisenroth_DEVTOX-GLR_Endo_SOX2 was analyzed as 1 assay endpoint. The endpoint is the percent SOX2+ cell population minus the 0.2% DMSO control in the CCTE_Deisenroth_DEVTOX-GLR_Endo assay. Furthermore, this assay endpoint can be referred to as a secondary readout, because this assay has produced multiple assay endpoints where this one serves as a measure of ectoderm differentiation.
All assay protocols are aligned to the DevTox GLR-Endo assay workflow. Cells are seeded into 384-well microplates for 24 hours prior to initiating differentiation in defined media for a total duration of 48 hours. A total of two chemical exposures are administered in 24-hour intervals during the 48-hour differentiation period. At the assay termination point, cells are fixed and stained with a fluorescent dye demarcating the nucleus. High-content imaging is used to acquire brightfield and fluorescent channel images across 5 fields per well. Cell identification and mean biomarker fluorescence intensities are calculated with image analysis software to determine the total cell counts for viability assessment and the biomarker expression frequency for each lineage-dependent assay. […]

The subject of test [10] is SRY-box transcription factor 17 (SOX17) Protein Expression, Deisenroth Lab, SOX17 (gene 64321). Briefly: CCTE_Deisenroth_DEVTOX-GLR_Endo_SOX17: CCTE's DevTox GLR-Endo Assay Evaluation of SRY-box transcription factor 17 (SOX17) Protein Expression, Deisenroth Lab (AID 2284413). A digest of the protocol: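 Fluorescent microscopy of a SOX17 reporter in RUES2-GLR pluripotent cells scored endoderm differentiation after 48 h and two 24-h-spaced exposures. Values are percent change in SOX17+ population against 0.2% DMSO, n=4 experimental replicates.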

Each structure is given as a SMILES string. Results filed as inconclusive are left out. Calls of active or inactive are those of the source. How the source made its calls, unless noted: active means hit-call score of the fitted dose curve at least 0.9, where 1 is the maximum; inactive means score below 0.9.

As to `O=S(=O)(O)CCC(F)(F)C(F)(F)C(F)(F)C(F)(F)C(F)(F)C(F)(F)F`, the result in test [1], in [2], in [3], in test [4], in [5] and in test [6] was inactive. Moreover, the compound was called inactive in test [7] and in test [8].

Take `C[Si](C)(C)C(F)(F)C(F)(F)C(F)(F)F`: the outcome in [1], in test [2], in test [3], in test [4], in [5] and in test [6] was inactive. The result in test [7] and in test [8] was inactive.

In the case of `FC(F)(F)COC(OCC(F)(F)F)OCC(F)(F)F`, the result in [1], in test [2], in test [3], in test [4], in test [5] and in test [6] was inactive. Further, the compound was classed as inactive in test [7] and in [8].

Broadly, the AC50 is the concentration at which the activity in the assay is half-maximal. Turning to `NC(=O)N1c2ccccc2C=Cc2ccccc21`, the half-maximal activity concentration (AC50) is 16.7 µM (active) in test [9] and 100 µM (active) in test [10].

For `NCC(F)(F)C(F)(F)C(F)(F)C(F)(F)F`, the outcome in test [1], in [2], in test [3], in test [4], in test [5] and in test [6] was inactive. Moreover, the outcome in [7] and in test [8] was inactive.

With `OC(O)(C(F)C(O)(O)C(F)(F)F)C(F)(F)F`, the compound was classed as inactive in test [1], in test [2] and in [6]. The AC50 in [3] is 31.3 µM (active); in test [4], 32.1 µM (active); in test [5], 76.9 µM (active); in test [7], 32.4 µM (active); in test [8], 36.6 µM (active).

With `NNC(=O)c1ccncc1`, the call in test [9] and in test [10] was inactive.

On to `O=C(Cl)C(F)(F)C(F)(F)C(F)(F)C(=O)Cl`, for which the compound was classed as inactive in [1], in test [2], in test [3], in test [4], in test [5] and in test [6]. For the same compound, the result in [7] and in test [8] was inactive.

On to `OCCC(F)(F)C(F)(F)C(F)(F)C(F)(F)F`, for which the compound was called inactive in test [1], in [2], in test [3], in [4], in test [5] and in [6]. Further, the outcome in test [7] and in test [8] was inactive.

For `FC(F)C(F)(F)COCC1CO1` (stereo not drawn), the call in test [1], in test [2], in test [5], in [6] and in test [8] was inactive. The AC50 in test [3] was 29.5 µM (active); in test [4] it was 32.2 µM (active); in test [7] it was 9.44 µM (active).

For `Nc1ccn([C@@H]2O[C@H](CO)[C@@H](O)[C@@H]2O)c(=O)n1`, the AC50 in test [9] is 4.66 µM (active); in [10], 0.539 µM (active).

For the compound `FC(F)=C(F)C(F)(F)C(F)(F)C(F)(F)C(F)(F)C(F)(F)C(F)(F)F`, the compound was classed as inactive in [1], in test [2], in test [3], in [4], in [5] and in [6]. The outcome in test [7] and in [8] was inactive.

On to `FC(F)(F)C(F)(F)C(F)(F)C(F)(F)C(F)(F)C(F)(F)I`, for which the outcome in [1], in test [2], in [3], in [4], in test [5] and in test [6] was inactive. Also, the result in [7] and in test [8] was inactive.

As for `S=P(N1CC1)(N1CC1)N1CC1`, the compound was called inactive in test [7].

Take `CCCC(CCC)C(=O)O`: the call in [10] was inactive.
